Several values for one entry are separate records, joined by “and”; a condition that tells them apart may be missing. Equal entries are not always repeated. Structures can show the parent of a compound that is named as a salt. Values without a mark were called inactive.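 The calls were made as follows: active = log2 fold change beyond 2 SD from the library mean after excluding viability outliers; inactive = within 2 SD.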

The target of the assay is PARP1 L713F-nLuc biosensor (HCT116) (UniProt P09874). The experiment in a line: PARP1 L713F-nLuc/akaLuc ratio relative to DMSO control (biosensor stabilization) (fold change); higher = more PARP1 biosensor stabilization (target engagement / stabilizer), active = hit call of the paper. As to conditions: 24 h.
Chain of PARP1 L713F-nLuc biosensor (HCT116) (P09874 whole entry L713F, looked up): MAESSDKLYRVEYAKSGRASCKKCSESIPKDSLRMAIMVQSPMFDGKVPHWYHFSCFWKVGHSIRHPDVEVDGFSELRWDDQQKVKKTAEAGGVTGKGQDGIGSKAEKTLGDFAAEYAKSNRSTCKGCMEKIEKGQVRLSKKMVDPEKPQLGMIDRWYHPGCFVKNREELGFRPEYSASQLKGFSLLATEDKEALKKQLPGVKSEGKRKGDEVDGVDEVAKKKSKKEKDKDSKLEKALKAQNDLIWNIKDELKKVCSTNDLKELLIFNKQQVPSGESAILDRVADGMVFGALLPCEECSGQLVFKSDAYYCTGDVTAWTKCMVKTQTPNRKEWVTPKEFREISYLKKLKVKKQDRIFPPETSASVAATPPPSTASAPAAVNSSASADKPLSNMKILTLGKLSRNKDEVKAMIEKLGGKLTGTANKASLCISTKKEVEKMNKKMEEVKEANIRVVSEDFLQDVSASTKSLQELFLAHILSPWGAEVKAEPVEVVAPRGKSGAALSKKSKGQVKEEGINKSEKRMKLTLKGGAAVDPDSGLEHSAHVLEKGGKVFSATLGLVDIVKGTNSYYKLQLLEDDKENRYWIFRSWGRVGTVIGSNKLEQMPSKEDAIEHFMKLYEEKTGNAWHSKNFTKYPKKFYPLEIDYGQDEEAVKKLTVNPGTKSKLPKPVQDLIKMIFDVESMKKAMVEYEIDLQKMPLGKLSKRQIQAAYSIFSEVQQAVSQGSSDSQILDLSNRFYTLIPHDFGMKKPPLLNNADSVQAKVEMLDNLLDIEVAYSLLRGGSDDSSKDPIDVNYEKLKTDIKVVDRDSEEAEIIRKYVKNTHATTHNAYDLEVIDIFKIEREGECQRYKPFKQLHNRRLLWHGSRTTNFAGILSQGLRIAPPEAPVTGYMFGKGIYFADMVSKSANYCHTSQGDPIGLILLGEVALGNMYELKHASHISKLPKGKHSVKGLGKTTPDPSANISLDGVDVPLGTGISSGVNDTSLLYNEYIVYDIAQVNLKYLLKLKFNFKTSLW
The mark [1] stands for this setting: stock concentration (mM; final µM = stock mM x 1): 10.
[2] abbreviates: stock concentration (mM; final µM = stock mM x 1): 2.

As for `CN1CCN(c2nc(C3=C(c4c[nH]c5ccccc45)C(=O)NC3=O)c3ccccc3n2)CC1` [Sotrastaurin], the “PARP1 L713F-nLuc/akaLuc ratio” value under setting [1] is 1.31.
`Cc1cc(Nc2cc(N3CCN(C)CC3)nc(Sc3ccc(NC(=O)C4CC4)cc3)n2)n[nH]1` [Tozasertib]: the “PARP1 L713F-nLuc/akaLuc ratio” value under setting [1] was 0.774.
Still for that read-out and setting: the value for `Cc1cc(-c2ccccc2)cc(C(=O)NNS(=O)(=O)c2ccccc2)c1F` was 0.665.
The same measure, in the same setting: for `CCCOc1ccn2c(C(C)=O)cc(-c3ccccc3S(C)(=O)=O)c2c1` the value was 0.733; for `CC[C@@](C)(Nc1ccnc(-c2c[nH]c3ncccc23)n1)C(=O)NCC(F)(F)F` [Decernotinib (VX-509)], 0.506; for `CCN(c1cc(C#CCN2CCOCC2)cc(C(=O)NCc2c(C)cc(C)[nH]c2=O)c1C)[C@H]1CC[C@H](N(C)CCOC)CC1`, 1.57 and 1.94.
For the molecule `Cn1cc(Nc2nccc(N3C[C@H]4CC[C@@H](C3)N4C(=O)[C@@H]3CC3(F)F)n2)cn1` [Brepocitinib (P-Tosylate)], the “PARP1 L713F-nLuc/akaLuc ratio” value under setting [1] was 0.619.
As to `CNc1nc(NC2CCN(Cc3ccc4c(cc(C#N)n4CC45CC(NC=O)(C4)C5)c3C)CC2)c2cc(CC(F)(F)F)sc2n1`, the “PARP1 L713F-nLuc/akaLuc ratio” value under setting [1] was 1.38.
Same read-out and setting: for `CC[C@H](C)n1cc(C)c2c(C(=O)NCc3c(C)cc(C)[nH]c3=O)cc(-c3ccc(N4CCNCC4)nc3)cc21` the value was 1.03.
Regarding `O=C(NC[C@H](O)CN1CCc2ccccc2C1)c1ccnc(NC2CCC2)c1`, the “PARP1 L713F-nLuc/akaLuc ratio” value under setting [1] is 0.738.
On the same count and under the same terms, for `CNC(=O)c1ccc2cc([C@@]3(O)CCn4cncc43)ccc2c1` [TAK-700 (Orteronel)] the value was 0.776; for `CO[C@H]1C[C@@H]2CC[C@@H](C)[C@@](O)(O2)C(=O)C(=O)N2CCCC[C@H]2C(=O)O[C@H]([C@H](C)C[C@@H]2CC[C@@H](OC(=O)C(C)(CO)CO)[C@H](OC)C2)CC(=O)[C@H](C)/C=C(\C)[C@@H](O)[C@@H](OC)C(=O)[C@H](C)C[C@H](C)/C=C/C=C/C=C/1C`, 0.565; for `O=C(NOC[C@H](O)CO)c1ccc(F)c(F)c1Nc1ccc(I)cc1F`, 0.6.
Take `O=C(O)Cn1nnc(-c2ccc(CN(CCCCOc3ccc(CN4CCCC4)cc3)CCc3ccccc3)cc2)n1` [TH1834 (dihydrochloride)]: under setting [1], the “PARP1 L713F-nLuc/akaLuc ratio” value was 1.29.
Same read-out and setting: for `O=C(NO)c1ccc(CN2CCCc3cc(Cl)ccc32)cc1` the value was 1.01; for `Cc1nc(N)sc1-c1ccnc(Nc2ccc(N3CCOCC3)cc2)n1`, 0.726.
Take `CCCC(CCC)C(=O)O` [Valproic acid (sodium salt)]: under setting [1], the “PARP1 L713F-nLuc/akaLuc ratio” value was 0.704.
For `COc1cc2/c(=N/c3ccc(Br)cc3F)nc[nH]c2cc1OCC1CCN(C)CC1` [Vandetanib (ZD6474)], the “PARP1 L713F-nLuc/akaLuc ratio” value under setting [2] is 0.748.
Regarding `CCCC(CCC)C(=O)O` [Valproic acid], the “PARP1 L713F-nLuc/akaLuc ratio” value under setting [1] was 1.52.
Regarding `C=CC(=O)Nc1cccc(Nc2nc(Nc3ccc(N4CCN(C(C)=O)CC4)cc3OC)ncc2C(F)(F)F)c1` [Rociletinib (CO-1686, AVL-301)], the “PARP1 L713F-nLuc/akaLuc ratio” value under setting [1] is 0.886.
Regarding `Cc1cn(-c2cc(NC(=O)c3ccc(C)c(Nc4nccc(-c5cnccn5)n4)c3)cc(C(F)(F)F)c2)cn1` [Radotinib], under setting [1], the “PARP1 L713F-nLuc/akaLuc ratio” value is 0.904.
`COc1cccc(OC)c1C(=O)OCc1cc(O)ccc1O[C@@H]1O[C@H](CO)[C@@H](O)[C@H](O)[C@H]1O` [Curculigoside]: the “PARP1 L713F-nLuc/akaLuc ratio” value under setting [1] was 0.993.
On the same count and under the same terms, for `CC(C)[C@H]1C(=O)N[C@@H](CCCN=C(N)N)C(=O)NCC(=O)N[C@@H](CC(=O)O)C(=O)N[C@H](Cc2ccccc2)C(=O)N1C` the value was 0.738; for `CNS(=O)(=O)C[C@H]1CC[C@H](N(C)c2[nH]cnc3nccc2-3)CC1` [Oclacitinib (maleate)], 0.749.
Regarding `CC(C)N(CCC(=O)c1ccc2ccccc2c1)Cc1ccccc1`, under setting [1], the “PARP1 L713F-nLuc/akaLuc ratio” value was 0.841.
On the same count and under the same terms, the value for `N#Cc1cccnc1N1CCN(C(=O)c2cccc(Cc3n[nH]c(=O)c4ccccc34)c2)CC1` was 2.72 (active); that for `O=C(O)CC[C@H](O)C(=O)O` [L-2-Hydroxyglutaric acid (disodium)] was 1.2; that for `COc1ccc2c(Oc3ccc4c(C(=O)Nc5ccccc5N)cccc4c3)ccnc2c1` [Chiauranib] was 0.819.
Regarding `CC(C)(O)c1ccc(-c2nc3c(F)cc(F)cc3c(=O)[nH]2)cc1` [Tankyrase-IN-2], under setting [1], the “PARP1 L713F-nLuc/akaLuc ratio” value was 2.95 (active).
Same read-out and setting: for `CS(=O)(=O)N1CCN(Cc2cc3nc(-c4cccc5[nH]ncc45)nc(N4CCOCC4)c3s2)CC1` [Pictilisib (GDC-0941)] the value was 0.659; for `O=C(O)CCNC(=S)NCCCC[C@H](NS(=O)(=O)c1cccc(F)c1)C(=O)N[C@@H](Cc1c[nH]c2ccccc12)C(=O)NC1CCC1` [SIRT5 inhibitor 1], 0.907.
On to `O=C1/C(=C/c2ccc(O)c(Br)c2)CN(Cc2ccccc2)C/C1=C\c1ccc(O)c(Br)c1`, for which the “PARP1 L713F-nLuc/akaLuc ratio” value under setting [1] was 0.985.
As to `C[C@@H]1O[C@@H](O[C@H]2[C@H](OC(=O)[C@]34CCC(C)(C)C[C@H]3C3=CC[C@@H]5[C@@]6(C)C[C@H](O)[C@H](O[C@@H]7O[C@H](CO)[C@@H](O)[C@H](O)[C@H]7O)C(CO)(CO)[C@@H]6CC[C@@]5(C)[C@]3(C)C[C@H]4O)OC[C@H](O)[C@@H]2O)[C@H](O)[C@H](O)[C@H]1O[C@@H]1OC[C@@H](O)[C@H](O[C@@H]2OC[C@](O)(CO)[C@H]2O)[C@H]1O` [Platycodin D], under setting [1], the “PARP1 L713F-nLuc/akaLuc ratio” value is 0.771.
Same read-out and setting: for `COC1CCN(C(=O)c2cc(Cc3n[nH]c(=O)c4ccccc34)ccc2F)CC1` the value was 7.52 (active).
For the molecule `Cc1nc(F)ccc1-c1cc(Cn2ccn(C)c2=N)cc(C(=O)NCc2ccc(Cl)c(Cl)c2)c1`, the “PARP1 L713F-nLuc/akaLuc ratio” value under setting [1] is 0.928.
Consider `Cc1ccc(Oc2nc3cc(-c4ccc(-c5ccccc5)cc4)c(Cl)cc3[nH]2)cc1C(=O)O`, for which the “PARP1 L713F-nLuc/akaLuc ratio” value under setting [1] was 0.635.
For `O=C(CNC(=O)[C@H](COP(=O)(O)O)NC(=O)CCc1c[nH]c2ccccc12)NCCCCc1ccccc1`, under setting [1], the “PARP1 L713F-nLuc/akaLuc ratio” value was 1.08.
As to `Clc1cc2c(NC3CCCC3)nnc(-c3ccncc3)c2cc1Cl`, the “PARP1 L713F-nLuc/akaLuc ratio” value under setting [1] is 0.888.
The same measure, in the same setting: the value for `Cc1ccc(NC(=O)c2ccc(CN3CC[C@H](N(C)C)C3)c(C(F)(F)F)c2)cc1Nc1nccc(-c2cncnc2)n1` [Bafetinib (INNO-406)] was 0.726.
For the molecule `O=C1COc2c(CCNCCN(C(=O)CCNCCc3ccc(Cl)c(Cl)c3)C3CCCCC3)ccc(O)c2N1`, under setting [1], the “PARP1 L713F-nLuc/akaLuc ratio” value was 1.16.
`CCc1c(N(CC)C2CCOCC2)cc2oc(C3CCN(C(C)C)CC3)cc2c1C(=O)NCc1c(C)cc(C)[nH]c1=O`: the “PARP1 L713F-nLuc/akaLuc ratio” value under setting [2] is 0.847.
Take `Nc1ncc(-c2cnn(CCO)c2)c2scc(-c3ccc(NC(=O)Nc4cccc(F)c4)cc3)c12` [Ilorasertib (hydrochloride)]: the “PARP1 L713F-nLuc/akaLuc ratio” value under setting [1] was 0.906.
Turning to `Cc1cc2c(F)c(Oc3ncnn4cc(OC[C@@H](C)O)c(C)c34)ccc2[nH]1`, the “PARP1 L713F-nLuc/akaLuc ratio” value under setting [1] was 0.898.
As for `O=c1[nH]c(=O)n([C@H]2C[C@H](O)[C@@H](CO)O2)cc1F` [Floxuridine], under setting [1], the “PARP1 L713F-nLuc/akaLuc ratio” value is 0.549.
On to `Cc1cc(Nc2cc(N3CCN(C)CC3)nc(Sc3ccc(NC(=O)C4CC4)cc3)n2)n[nH]1` [Tozasertib (VX-680, MK-0457)], for which, under setting [1], the “PARP1 L713F-nLuc/akaLuc ratio” value was 0.821.
The same measure, in the same setting: for `CC/C(=C(\c1ccccc1)c1ccc(OCCNC)cc1)c1ccccc1` [N-Desmethyltamoxifen (hydrochloride)] the value was 0.968; for `COc1c(O)cc2oc(-c3ccc(O)cc3)cc(=O)c2c1O` [Hispidulin], 0.723.
As for `Nc1nc(=O)n(-c2cccc(-c3ccccc3)c2)cc1Cl` [Bobcat339 (hydrochloride)], the “PARP1 L713F-nLuc/akaLuc ratio” value under setting [1] was 0.757.
Consider `CC(C)NC(=O)COc1cccc(-c2nc(Nc3ccc4[nH]ncc4c3)c3ccccc3n2)c1`, for which the “PARP1 L713F-nLuc/akaLuc ratio” value under setting [1] is 0.38.
As to `CCCS(=O)(=O)Nc1ccc(F)c(C(=O)c2c[nH]c3ncc(-c4ccc(Cl)cc4)cc23)c1F` [Vemurafenib (PLX4032, RG7204)], the “PARP1 L713F-nLuc/akaLuc ratio” value under setting [1] was 0.608.
Regarding `Nc1nc(OCc2cc(Br)cs2)c2ncn(CCCCCCCCO[C@@H]3O[C@H](CO)[C@@H](O)[C@H](O)[C@H]3O)c2n1` [O6BTG-octylglucoside], the “PARP1 L713F-nLuc/akaLuc ratio” value under setting [1] is 0.863.
Turning to `CCC(C)n1ncn(-c2ccc(N3CCN(c4ccc(OCC5COC(Cn6cncn6)(c6ccc(Cl)cc6Cl)O5)cc4)CC3)cc2)c1=O` (stereo unspecified) [Itraconazole], the “PARP1 L713F-nLuc/akaLuc ratio” value under setting [2] was 0.872.
Regarding `C=CC(=O)Nc1cc2c(Nc3ccc(F)c(Cl)c3)ncnc2cc1OCCCN1CCOCC1` [Canertinib (CI-1033)], the “PARP1 L713F-nLuc/akaLuc ratio” value under setting [2] was 1.01.
For the molecule `N#CCNC(=O)c1ccc(-c2ccnc(Nc3ccc(N4CCOCC4)cc3)n2)cc1` [Momelotinib], the “PARP1 L713F-nLuc/akaLuc ratio” value under setting [1] is 0.661.
For the molecule `CNc1nc(-c2ccc3c(N)n[nH]c3c2)cc(N2C[C@@H](C(=O)NC3CCCCC3)CC[C@H]2C)n1`, the “PARP1 L713F-nLuc/akaLuc ratio” value under setting [1] was 0.434.
As for `CN(C)CCCN(CC[C@H](N)C(=O)O)C[C@H]1O[C@@H](n2cnc3c(N)ncnc32)[C@H](O)[C@@H]1O` [GSK2807 (Trifluoroacetate)], the “PARP1 L713F-nLuc/akaLuc ratio” value under setting [1] was 0.926.
As to `CNCc1ccc(-c2[nH]c3cc(F)cc4c3c2CCNC4=O)cc1` [Rucaparib (Camsylate)], the “PARP1 L713F-nLuc/akaLuc ratio” value under setting [1] is 6.55 (active).
Regarding `Cn1cc(-c2ccc(F)c(C(F)(F)F)c2)nc1C1CCN(c2ncnc3[nH]ncc23)CC1`, the “PARP1 L713F-nLuc/akaLuc ratio” value under setting [2] is 0.945.
As for `COc1cc2c(N3CCN(C(=O)Nc4ccc(OC(C)C)cc4)CC3)ncnc2cc1OCCCN1CCCCC1` [Tandutinib (MLN518)], the “PARP1 L713F-nLuc/akaLuc ratio” value under setting [2] was 1.73.
For `CN(C(=O)c1ccc(F)cc1C(F)(F)F)C1CCN(c2nnc(-c3ccnn3C)c3ccccc23)CC1`, the “PARP1 L713F-nLuc/akaLuc ratio” value under setting [2] was 1.11.
Same read-out and setting: the value for `Cc1nn(C)c(COc2ccc(N3CCN(S(=O)(=O)N(C)C)CC3)cc2)c1-c1cccc2c(CCCOc3cccc4ccccc34)c(C(=O)O)n(CCN3CCOCC3)c12` was 1.04.

The values are drawn from the supplement of paper PMC11624193, “Coupling cellular drug-target engagement to downstream pharmacology with CeTEAM” (Nature Communications, 2024).
